A selection: hits, their analogues and other compounds. The true share with any hit is near 0.84%.
SRC1 TRFRET art – TR-FRET detection interference compounds, primary screen, artefact control for PPARgamma SRC-1 recruitment agonists, biochemical, TR-FRET emission ratio; 0.34% of 99,000 active; TR-FRET detection artefact counter-screen; hits give high values; TR-FRET ratio at 8 µM; in the data active = TR-FRET ratio above about 2300
PPARg SRC-3 ag – PPARgamma agonists recruiting SRC-3 coactivator, primary screen, biochemical; 0.26% of 200,000 active; Peroxisome proliferator-activated receptor gamma (Homo sapiens), P37231; biochemical PPARgamma/SRC-3 coactivator recruitment assay; activation, % at 8 µM; in the data active = activation above about 23%;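 note: 0% = DMSO and 100% = reference agonist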
Target sequence (P37231 whole entry, looked up): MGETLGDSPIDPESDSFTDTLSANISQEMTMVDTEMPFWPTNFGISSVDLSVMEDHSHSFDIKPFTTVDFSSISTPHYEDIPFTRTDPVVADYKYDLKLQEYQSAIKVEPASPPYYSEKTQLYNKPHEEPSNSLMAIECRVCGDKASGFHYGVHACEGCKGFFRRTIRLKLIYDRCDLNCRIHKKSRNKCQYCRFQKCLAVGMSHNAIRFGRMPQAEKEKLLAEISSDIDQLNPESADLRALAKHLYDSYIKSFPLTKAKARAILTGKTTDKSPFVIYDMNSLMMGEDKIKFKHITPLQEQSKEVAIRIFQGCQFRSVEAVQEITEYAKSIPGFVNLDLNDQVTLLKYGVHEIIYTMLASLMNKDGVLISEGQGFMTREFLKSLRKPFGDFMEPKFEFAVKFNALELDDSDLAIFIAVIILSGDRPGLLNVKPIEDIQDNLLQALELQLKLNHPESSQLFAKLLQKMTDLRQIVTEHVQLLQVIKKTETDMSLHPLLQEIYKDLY
PPARg SRC-2 ag – agonists of PPARg-SRC-2 recruitment, primary screen, biochemical, HTS; Peroxisome proliferator-activated receptor gamma (Homo sapiens), P37231; PPARgamma LBD-SRC-2 recruitment; activation, % at 8 µM; 0.34% of 200,000 active; in the data active = activation above about 22%;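 note: 0% = vehicle and 100% = reference agonist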
SRC3 TRFRET art – TR-FRET detection interference compounds, artefact control for PPARgamma SRC-3 recruitment agonists, biochemical, TR-FRET ratio | TR-FRET ratio at 8 µM | TR-FRET artefact counter-screen, PPARgamma/SRC-3 format; hits give high values | 0.39% of 99,000 active | AID 1048, 2008
TR-FRET SRC-2 ct – TR-FRET signal artefacts, primary screen, artefact control for PPARgamma SRC-2 agonist project, biochemical. TR-FRET artefact counter-screen; hits give high values. TR-FRET ratio at 8 µM. 0.4% of 200,000 active
PPARg SRC-1 ag – PPARgamma agonists recruiting SRC-1 coactivator, primary screen, biochemical; 0.41% of 200,000 active; Peroxisome proliferator-activated receptor gamma (Homo sapiens), P37231; activation, % at 8 µM; PPARgamma-SRC-1 coactivator recruitment biochemical assay; in the data active = activation above about 19%;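 note: 0% = DMSO and 100% = reference agonist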
* marks the source's active call; other numbers are inactive results; / = not tested or not shown. Cut-off read from the data, not from the text of the source, unless noted: active = TR-FRET ratio above about 2000; inactive = the rest.

SMILES | SRC1 TRFRET art | PPARg SRC-3 ag | PPARg SRC-2 ag | SRC3 TRFRET art | TR-FRET SRC-2 ct | PPARg SRC-1 ag
CC1(CCC#N)N=C(SCCC#N)N(c2ccccc2)C1=O (stereo unspecified) | / | 1.5 | 7.9 | / | 1990* | 2.4
O=C(NCCCCCCNC(=O)c1ccc(Br)s1)c1ccc(Br)s1 | / | 1.3 | 4.9 | / | 2455* | -9.4
CC1Cc2ccccc2N1C(=O)CSc1nnc(-c2ccccc2)c(-c2ccccc2)n1 (stereo unspecified) | / | 2.4 | 0.3 | / | 3425* | -2.7
NC1=CC(=O)c2cccc3cccc1c23 | / | 26.2* | 12.8 | / | 1735 | 17.1
O=c1[nH]n(-c2ccccc2)c(=O)c2ccccc12 | 1771 | 3.7 | 1.6 | 1715 | 1664 | 20.5*
O=C(CSc1ncnc2c1cnn2CCc1ccccc1)Nc1cccc(C(F)(F)F)c1 | / | -3.0 | 3.8 | / | 1380 | -3.8
O=C(CSc1nc2ccccc2c(=O)n1-c1ccc(F)cc1)Nc1ccc(Cl)c(S(=O)(=O)N2CCOCC2)c1 | 2261 | 15.5 | 17.1 | 2299* | 2212* | 5.2
CC(=O)Nc1ccc(S(=O)(=O)N(C)CC(=O)OCC(=O)c2cc(C)n(-c3ccc4c(c3)OCO4)c2C)cc1 | 1853 | -6.5 | 3.6 | 1481 | 1550 | -6.1
CC(C)(C)c1ccc(-c2nnc3sc(-c4ccncc4)nn23)cc1 | / | -7.4 | 189.9* | / | 5672* | -0.2
Cc1noc(C)c1S(=O)(=O)N(CC(=O)Nc1ccc2c(c1)OCO2)c1ccc(C(C)C)cc1 | / | 4.8 | 10.9 | / | 1718 | 4.3
COc1c(OC)c(O)c2c(=O)cc(-c3c(O)cccc3O)oc2c1OC | 1922 | -0.1 | 2.0 | 1661 | 1598 | 21.3*
COc1ccc2c(c1)c(=O)oc1cc(O)ccc12 | 1714 | 2.8 | 5.1 | 1675 | 1582 | -2.4
CC(=O)c1sc(NC(=O)c2ccco2)nc1-c1ccccc1 | / | 7.7 | 6.0 | / | 1647 | 5.7
COc1ccccc1C(=O)Nc1ccccn1 | / | 1.1 | 23.9* | / | 1834 | 1.6
CSc1ccccc1NC(=O)c1cc2ncc(Br)cn2n1 | 2400* | 3.1 | 6.3 | 2070* | 1853 | 18.7
COc1cc(C2C(C(=O)c3ccc(C)o3)=C(O)C(=O)N2c2cc(C)on2)ccc1O (stereo unspecified) | / | 3.2 | 5.0 | / | 1751 | 8.2
CNc1nc(-c2c[nH]c3ccccc23)cs1 | / | 13.7 | 6.3 | / | 1433 | 5.3
COc1ccc2c(Cl)c(C(=O)NN)sc2c1 | / | 3.4 | 0.0 | / | 1487 | -0.8
COc1ccc(OCC(=O)Nc2cccc3cccnc23)cc1 | 2429* | 7.7 | 10.8 | 1536 | 1763 | 1.5
COC(=O)c1ccc2c(c1)SC1=C(CCCC1=O)N2 | / | 17.5 | 12.9 | / | 2074* | 11.7
Cc1sc2nc3c(SC(C)C(=O)O)cc(C(=O)c4ccccc4O)cn3c(=O)c2c1C (stereo unspecified) | 1751 | 32.6* | -9.1 | 1694 | 1417 | 4.0
COc1ccc(NC(=O)c2oc3cc(C)c(C)cc3c2C)c(OC)c1 | / | 3.2 | -8.8 | / | 1355 | -5.5
CCc1ccc(C2CC(=O)N3CN(c4ccccc4)CSC3=C2C#N)cc1 (stereo unspecified) | / | 15.6 | 9.1 | / | 1752 | 5.3
O=c1c2cnn(-c3ccccc3)c2nc(-c2ccco2)n1-c1ccccc1 | / | 6.5 | 10.5 | / | 1611 | -1.1
CC(OC(=O)c1cc(S(=O)(=O)N(C)c2ccccc2)ccc1Cl)C(=O)Nc1ccc2c(c1)OCCO2 (stereo unspecified) | 1840 | 6.4 | 0.4 | 1767 | 1558 | 5.3
O=C(Nc1ccccn1)c1cc(-c2cccc(Cl)c2)nc2ccccc12 | 2351* | 1.6 | 4.7 | 2298* | 1804 | 14.1
COc1ccc(-c2cc(=O)c3c(OC)c(OC)c(OC)c(OC)c3o2)cc1OC | 2007 | 8.6 | -2.6 | 1488 | 1392 | 5.1
O=C(CSc1ccc2ccccc2c1Br)Nc1cccc(S(=O)(=O)NC2=NCCCCC2)c1 | 1973 | 10.3 | 12.8 | 2200* | 1866 | 6.1
O=C(CSc1nnnn1Cc1ccccc1)NCCc1ccccc1 | 1886 | 4.0 | 1.7 | 1723 | 1626 | 6.5

From PubChem BioAssay
